Shown is part of a subset that was picked to be rich in hits.
Pf Dd2 growth = inhibitors of Plasmodium falciparum Dd2 growth; 120,000 tested, 4.3% active; Potency, µM (series often up to 28.9 µM), most hits filed as inhibitors; P. falciparum Dd2 growth, SYBR Green, 72 h; active = well fitted inhibition curve with a large enough effect; also: nearly all actives have a fitted effect of over 65% in size
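Infected erythrocytes (Dd2, 0.3% parasitemia, 2.5% hematocrit final) are added to compound in RPMI-1640/Albumax II medium, grown 72 h at 37C in low oxygen, then lysed with saponin/Triton-X containing SYBR Green and read by fluorescence.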
Large screens that a line does not name were inactive.

Cc1cccc(-n2nc(C)c(CCC(=O)N3CCSCC3)c2Oc2ccccc2C)c1	Pf Dd2 growth 8.91µM
COC1CN(c2cccc(F)c2)C12CCN(C(=O)c1cccnc1)CC2 (centres undefined)	none
COc1ccccc1CNC(=O)c1cc2c(-c3ccc(Cl)cc3)nn(C)c2s1	none
Cc1ccc(C2c3c(-c4ccccc4O)n[nH]c3C(=O)N2CCc2ccccc2)cc1 (centres undefined)	Pf Dd2 growth 10µM
Cc1nn(-c2ccc(F)cc2)c(Oc2ccc(F)cc2F)c1CCC(=O)NCC1CCCO1 (centres undefined)	none
COc1ccc(Cl)cc1NC(=O)CCC1CCCN(C(=O)Cn2cccn2)C1 (centres undefined)	none
Cc1cc(C(F)(F)F)n(CC(C)Cn2cc(-c3cncnc3)nn2)n1 (centres undefined)	none
CCc1ccccc1NC(c1nnc(-c2cccc(F)c2)o1)c1ccc(F)cc1Cl (centres undefined)	Pf Dd2 growth 13µM
CC(=O)N1C[C@@H]2CCCN3CCC[C@@H]([C@H]23)[C@H]1CCCC(=O)N1CCN(C)CC1	none
COc1ccc(C(=O)N2CCC([C@H]3[C@@H](OC)C(=O)N3C(C)C)CC2)c(OC)n1	none
COc1ccc(NC(=O)c2cc3c(C)nn(-c4ccccc4)c3s2)c(OC)c1	none
O=C(CSc1ncc(CO)n1Cc1ccccc1)Nc1nc2ccccc2s1	none
O=c1cc(-c2cccnc2)nc(-c2ccc(CN3CC[C@@H](O)C3)cc2)[nH]1	none
C[C@H]1[C@@H]2[C@@H](O)C([C@H](C)C(=O)NCc3ccccc3)CC[C@@]2(C)CC[C@@H]1NC(=O)c1ccc(C#N)cc1 (some centres undefined)	none
CCCN1CCC2(CCN([S+](=O)([O-])c3cccc(C(F)(F)F)c3)CC2)Oc2ccccc21	none
CCCCCN(CCC(=O)NCc1ccc2c(c1)OCO2)C(=O)c1cc(C)oc1C	none
COc1ccc(CN(Cc2ccco2)c2cnc(S(C)(=O)=O)nc2C(=O)Nc2ccc(C)c(Cl)c2)cc1	Pf Dd2 growth 10µM
COc1cccc(C(=O)N2CCC3(CC2)CC(O)CCO3)c1OC (centres undefined)	none
COc1ccc(CNC(=O)CCS(=O)(=O)c2cc(Br)cc3c2N(C(C)=O)C(C)C3)cc1 (centres undefined)	none
CC1=C[C@@H](CN(C)CCO)[C@H](C(C)C)C[C@H]1Cc1nnc(-c2ccc(C)cc2)o1	Pf Dd2 growth 10µM
C[C@]1(CO)[C@H]2Cc3sc(NC(=O)c4ccc(F)cc4)nc3[C@@H](CC(=O)N3CCCCC3)[C@]2(C)CC[C@H]1O	none
CCCS(=O)(=O)N1CCCC(Cc2noc(-c3ccncc3)n2)C1 (centres undefined)	none
Cc1ccc(-c2noc(C3CCN(C(=O)CC(C)C)CC3)n2)nn1	none
O=[S+]1([O-])NCC2(CCN(Cc3ccccn3)C2)Nc2ccccc21 (centres undefined)	none
COc1cccc(CN2Cc3nc(N(C)c4ccccc4)ccc3OCC2=O)c1	none
O=C(Cc1ccccc1)Nc1ccc([C@@H](O)[C@H]2COCC(=O)N2Cc2ccncc2)cc1	none
CC(=O)N1CCN2C(=O)N(Cc3ccc(F)cc3)C[C@H]2C1	none
O=S(=O)(NCC1CCOCC1)c1cccc(F)c1	none
CC(C)N1CCN(C2CCOC3(CCN(C(=O)Cc4cccc(F)c4)CC3)C2)CC1 (centres undefined)	none
Cc1ccccc1OCc1nc(C2CN(C(=O)COc3ccc(F)cc3)C2)no1	none
O=C1CCCCN1CCCC(=O)N1CCOC(CC2CCCCC2)C1 (centres undefined)	none
Cc1ccc(S(=O)(=O)N(CC(=O)NCCSc2ccc(Cl)cc2)c2cccc(Cl)c2)cc1	none
Cn1ncc(N2CCC(CNC(=O)CN3CCOCC3)C2)cc1=O (centres undefined)	none
CC1(c2noc(C3CC3)n2)CCN(C(=O)CCc2nc3ccc(Cl)cc3[nH]2)CC1	none
CN(Cc1ccc(N2CCNC2=O)cc1)CC1CCCN(CCc2ccc(F)cc2)C1 (centres undefined)	Pf Dd2 growth 13µM
CN1Cc2ccc(NCc3ccccc3)nc2C(C)(C(=O)NCCOc2ccccc2)C1 (centres undefined)	none
CC(=O)N1CCN(c2cc(-c3noc([C@@H]4CCCN4Cc4ccc(CO)o4)n3)ccn2)CC1	none
Cc1cnc(C)c(-c2cc(O)c3c(c2)CN(CC2CNC(=O)O2)CCO3)n1 (centres undefined)	none
Cc1ccc2c(c1)NC(=O)C(CC(=O)Nc1cc(Cl)ccc1C)O2 (centres undefined)	none
O=C([C@H]1C[C@H](Oc2ccccc2)CN1C(=O)C1CCC1)N1CCOCC1	none
CCOC(=O)c1cc(-c2ccc(C)cc2)n(CC(=O)Nc2ccc(OC)c(Cl)c2)c1C	none
CN(Cc1cc2cc(F)ccc2[nH]1)C(=O)C1CCC(=O)N(C2CCCC2)C1 (centres undefined)	none
O=C(C[C@@H]1O[C@H](CNS(=O)(=O)c2ccc(Cl)cc2)[C@@H](O)C1O)N1CCN(c2ccccc2)CC1 (some centres undefined)	none
Cc1ccc(C2NC(=O)c3n[nH]c(-c4cccs4)c32)cc1 (centres undefined)	none
COc1ccc(-c2ccnc(N[C@H]3CO[C@H]4[C@@H]3OC[C@H]4OC(=O)Nc3cccc(OC)c3)n2)cc1	none
N#Cc1cccc(C(=O)N2CCC3(CC2)CN(C2CCC2)CC3CO)c1 (centres undefined)	none
COCCn1ncc(N2CCCC(CC(=O)NCc3ccccc3C)C2)cc1=O (centres undefined)	none
O=C(NC[C@H]1Cn2cc(-c3ccc4c(c3)OCCCO4)nc2CO1)c1ccc2c(c1)OCO2	none
COc1cc2c(cc1-c1cnn(C)c1)NC(=O)C21CCN(C(C)=O)CC1	none
CCc1c(C)cc(C(=O)N[C@H]2CCOC[C@H]2C2CCOCC2)c(=O)n1C	none
CCOC(=O)c1cccc(NC(=O)CCn2c(-c3ccc(F)cc3)cc(C(=O)OCC)c2C)c1	Pf Dd2 growth 0.1µM
Cc1cccc(-c2cc(C(=O)O)c3c(-c4ccc(F)cc4)[nH]nc3n2)c1	Pf Dd2 growth 7.94µM
O=C(CCC1N=C2c3ccccc3N=C(SCc3ccc(F)cc3)N2C1=O)N1CCN(c2ccccc2)CC1 (centres undefined)	Pf Dd2 growth 13µM
FC(F)(F)c1ccc(N2C3CCC2CN(Cc2cccc(-c4cccnc4)c2)C3)cc1	Pf Dd2 growth 11.2µM
Cc1cc(NC(=O)CN2C(=O)c3cccnc3Sc3ccccc32)ccc1Br	Pf Dd2 growth 11µM
Cc1cn2nc(C(=O)Nc3ccc(N(C)C)cc3)cc2c(N2CCCC2)n1	Pf Dd2 growth 0.631µM
Cc1ncoc1C(=O)N1CCCN(C(=O)C2CC2)C(c2ccccc2)CC(=O)NCC1 (centres undefined)	none
COc1ccc(Cn2c(=O)c(-c3noc(C)n3)c3n(c2=O)CCCC3)cc1F	none
CN(Cc1ccc(-c2ccccc2)cc1)C(=O)c1cccc(Cl)c1	none
COCCN1C(=O)c2ccccc2C(C(=O)Nc2ccc(C(N)=O)cc2)C12CCCCC2 (centres undefined)	none
COC[C@H]1CCCN1[C@@H]1[C@H](O)[C@H](CO)O[C@@H]1CNC(=O)Nc1ccccc1	none
COc1ccc(-c2c(C)c3ccc(O)c(CN4CCOCC4)c3oc2=O)cc1	Pf Dd2 growth 8.9µM
CCCCCC(=O)Nc1nc2c(s1)C[C@@H]1[C@](C)(CO)[C@H](O)CC[C@@]1(C)[C@@H]2CC(=O)NCc1ccccc1	none
CN(Cc1cccnc1)C(=O)[C@H]1CN(Cc2ccccc2)C[C@H]1C(=O)O	none
CCc1cnc(N)nc1NCc1nc(C(=O)NC)no1	none
CN(C)S(=O)(=O)c1ccc(C(=O)NCCSc2c(-c3ccc(Cl)cc3)[nH]c3ccccc23)cc1	Pf Dd2 growth 8.9µM
COc1ccc(C(=O)N[C@@H]2CCC[C@@H]2C(=O)NCCN(C)C)cc1	none
COCCNC(=O)C[C@@H]1C[C@H]2O[C@H](CNCc3ncccc3C)[C@@H](O)[C@H]2O1	none
COc1ccc(Cn2nnc(C(=O)Nc3cc(OC)ccc3OC)c2N)cc1	none
CCC(=O)NC[C@H]1O[C@H](Cc2cc(COc3ccccc3)on2)CC[C@@H]1O	none
